Among the data in PubChem BioAssay (NCATS) are outcome and Potency values, retold here.

Values joined by “and” are separate entries in the source; they are usually repeats but may differ in a detail not shown here. Identical values can stand only once. Inconclusive results are not listed. Active and inactive are the calls of the source. Unless noted, calls come from the whole dose curve; as a rule, active = well fitted curve in the direction sought with a large enough effect; inconclusive = small, poorly fitted or top-dose-only effect, or another doubt; inactive = no such curve, though single readings can be large; an effect the other way counts as inactive or inconclusive.

Assay [1] can be described thus: Primary qHTS for small molecule stabilizers of the endoplasmic reticulum resident proteome: Secreted ER Calcium Modulated Protein (SERCaMP) assay (AID 1508630). Put shortly:
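GLuc-SERCaMP-expressing SH-SY5Y cells, pretreated 16 h with compound, are challenged with thapsigargin to empty ER calcium stores; after 4 h, coelenterazine is added directly to the medium and luminescence is imaged.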

Assay [2] can be described thus: A High-Content qHTS Against Drug Library for the Identification of Small Molecules that Inhibit DYT1 Early Onset Primary Dystonia-Associated Cell Pathology (AID 1645839; calls by dose curve). Put shortly:
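In this high-content image screen, delE TorsinA mislocalization in inducible Flp-In 293 cells is scored as %pathology, with cell count serving as the counterscreen. Compound exposure lasts 48 h under tetracycline induction in reduced-serum medium.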
(In general: Quantitative high-throughput screening tests each substance at several concentrations.)

For assay [3], the target named is Cytochrome P450 2D6 (Homo sapiens) (UniProt P10635). In words: Cytochrome P450 family 2 subfamily D member 6 (CYP2D6) small molecule antagonists: luciferase biochemical (cell-free) qHTS assay (AID 1645840; active = well fitted curve in the direction sought with a large enough effect in the repeat runs; an effect the other way counts as inactive or inconclusive; note: nearly all actives have a fitted effect of over 55% in size; note: potency is the fitted concentration of half-maximal effect). Put shortly: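 P450-Glo luminescent screen: recombinant CYP2D6 enzyme–proluciferin substrate mix preincubated with compound 10 min at room temperature, then NADPH regeneration added for 1 h at room temperature. Detection reagent added for 20 min; luciferin light read as relative luminescence units.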
Cytochrome P450 2D6 (Homo sapiens), sequence (P10635 whole entry, looked up): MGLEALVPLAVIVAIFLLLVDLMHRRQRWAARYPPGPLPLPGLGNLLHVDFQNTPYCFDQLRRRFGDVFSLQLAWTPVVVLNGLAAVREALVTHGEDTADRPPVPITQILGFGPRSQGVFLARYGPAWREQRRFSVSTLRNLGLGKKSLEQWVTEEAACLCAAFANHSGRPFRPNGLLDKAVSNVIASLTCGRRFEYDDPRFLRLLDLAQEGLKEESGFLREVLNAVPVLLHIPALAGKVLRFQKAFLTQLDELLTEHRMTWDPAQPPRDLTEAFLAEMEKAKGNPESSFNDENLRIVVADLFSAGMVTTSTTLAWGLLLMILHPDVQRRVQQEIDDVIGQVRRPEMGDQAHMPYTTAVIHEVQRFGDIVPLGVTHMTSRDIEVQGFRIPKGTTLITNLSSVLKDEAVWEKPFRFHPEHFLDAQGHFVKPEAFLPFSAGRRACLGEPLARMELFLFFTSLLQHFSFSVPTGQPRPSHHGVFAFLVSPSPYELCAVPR

In assay [4] the target is Cytochrome P450 2C9 (Homo sapiens) (UniProt P11712). Kind of assay: Cytochrome P450 family 2 subfamily C member 9 (CYP2C9) small molecule antagonists: luciferase biochemical (cell-free) qHTS assay (AID 1645842; active = well fitted curve in the direction sought with a large enough effect in the repeat runs; an effect the other way counts as inactive or inconclusive; note: nearly all actives have a fitted effect of over 55% in size; note: potency is the fitted concentration of half-maximal effect). Put shortly:
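Luminescence, after 20 min with luciferin detection reagent, reflected CYP2C9 turnover during a 1 h NADPH-driven reaction at 37C. Enzyme-substrate mix contained 0.4% bovine serum albumin and was preincubated with compound 10 min at room temperature.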

The nature of assay [5]: Primary qHTS for inhibitors of nuclear receptor binding SET domain protein 2 (NSD2) in an isogenic RCH-ACV NSD2 p.E1099K mutant (9B) (AID 1645876). Note: nearly all actives have a fitted effect of over 70% in size. Note: potency is the fitted concentration of half-maximal effect.
Assay [6] in a line: Primary qHTS for inhibitors of nuclear receptor binding SET domain protein 2 (NSD2) in an RCH-ACV wild type WT cells (2C) (AID 1645877). Note: nearly all actives have a fitted effect of over 70% in size. Note: potency is the fitted concentration of half-maximal effect.
Assay [7] in a line: NCATS anti-infectives library activity on HEK293 viability as a counter-qHTS vs the C. elegans viability qHTS (AID 1745854).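 Note: HEK293 cells exposed to compounds for 24 hr before the viability read.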 Put shortly:
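HEK293 cells (1,500/well) exposed 24 hr at 37C to 1:5 titrations, up to 41.7 uM final; counter-screen to a C. elegans viability qHTS. Viability by CellTiter-Glo luminescence after 10 min at room temperature; digitonin as control.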

The nature of assay [8]: NCATS anti-infectives library activity on the primary C. elegans qHTS viability assay (AID 1745855; calls by dose curve). The conditions noted are these: C. elegans worm area imaging, day 7; at 41.8 µM (top of the series). Put shortly: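 Viability read-out is GFP fluorescence of PE254-GFP-FLuc C. elegans, measured by laser cytometry (488 nm) at day 0, 3 and 7. Ten L1 worms per well were incubated 7 days at 21 °C with compounds and bacterial capsules in S medium.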

For assay [9], the target named is Cytochrome P450 3A4 (Homo sapiens) (UniProt P08684). Kind of assay: Cytochrome P450 family 3 subfamily A member 4 (CYP3A4) small molecule antagonists: luciferase qHTS assay (AID 1645841; active = well fitted curve in the direction sought with a large enough effect in the repeat runs; an effect the other way counts as inactive or inconclusive; note: nearly all actives have a fitted effect of over 45% in size). Put shortly:
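Luminescent CYP3A4 activity readout: compounds plus enzyme-substrate mix 10 min at room temperature, reaction started with NADPH regenerating system for 1 h, stopped with detection reagent, read after 20 min. Ketoconazole served as control.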

Cytochrome P450 2C9 (Homo sapiens), sequence (P11712 whole entry, looked up): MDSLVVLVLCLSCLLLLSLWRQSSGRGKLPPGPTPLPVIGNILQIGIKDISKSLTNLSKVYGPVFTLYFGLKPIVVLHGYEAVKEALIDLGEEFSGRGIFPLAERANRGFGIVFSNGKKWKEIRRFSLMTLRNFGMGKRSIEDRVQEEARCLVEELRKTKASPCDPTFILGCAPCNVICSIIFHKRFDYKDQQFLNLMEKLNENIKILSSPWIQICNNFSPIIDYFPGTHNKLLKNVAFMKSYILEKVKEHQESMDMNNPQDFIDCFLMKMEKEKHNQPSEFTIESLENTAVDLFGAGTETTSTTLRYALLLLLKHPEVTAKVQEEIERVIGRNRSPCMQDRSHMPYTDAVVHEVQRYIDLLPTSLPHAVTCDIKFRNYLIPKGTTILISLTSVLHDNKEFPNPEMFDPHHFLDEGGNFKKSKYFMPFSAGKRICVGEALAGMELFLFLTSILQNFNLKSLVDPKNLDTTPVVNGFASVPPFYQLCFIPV
Cytochrome P450 3A4 (Homo sapiens), sequence (P08684 whole entry, looked up): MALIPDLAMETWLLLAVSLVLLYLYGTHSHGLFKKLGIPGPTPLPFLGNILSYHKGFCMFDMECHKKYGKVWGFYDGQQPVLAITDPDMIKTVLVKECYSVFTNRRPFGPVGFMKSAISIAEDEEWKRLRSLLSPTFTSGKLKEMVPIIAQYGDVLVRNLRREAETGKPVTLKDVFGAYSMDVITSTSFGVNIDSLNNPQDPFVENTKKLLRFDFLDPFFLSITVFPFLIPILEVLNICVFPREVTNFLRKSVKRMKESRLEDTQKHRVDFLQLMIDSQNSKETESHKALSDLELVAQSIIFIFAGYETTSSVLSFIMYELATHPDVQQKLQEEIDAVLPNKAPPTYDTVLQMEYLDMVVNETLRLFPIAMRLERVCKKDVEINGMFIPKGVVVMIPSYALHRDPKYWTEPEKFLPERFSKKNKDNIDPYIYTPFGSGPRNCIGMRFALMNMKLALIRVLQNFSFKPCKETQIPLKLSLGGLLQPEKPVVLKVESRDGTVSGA

For `O=C(Cn1ccnc1[N+](=O)[O-])NCCO`, in [1], the outcome was inactive. Besides, the Potency result in assay [2], in [3], in assay [4], in assay [5] and in assay [6] was “inactive” throughout.

With `COCC(=O)Nc1c(I)c(C(=O)NCC(O)CO)c(I)c(C(=O)N(C)CC(O)CO)c1I` (stereo unspecified), the outcome in [1] was inactive. Moreover, the Potency result in [2], in assay [3], in assay [4], in [5] and in assay [6] was “inactive” in each case.

As to `CN1CCCN=C1COC(=O)C(O)(c1ccccc1)C1CCCCC1` (stereo unspecified), the result in assay [1] was inactive. Further, the Potency result in assay [2], in assay [4], in [5] and in [6] was “inactive” in each case. Also, in assay [3], the Potency is 1.23 µM (active).

Consider `CCN(CC)CCc1nc(-c2ccccc2)no1`, for which the result in assay [1] was inactive. For the same compound, the Potency result in [2], in [3], in assay [4], in [5] and in assay [6] was “inactive” each time.

With `CCCCCCCC(=O)OCC(COC(=O)CCCCCCC)OC(=O)CCCCCCC`, the outcome in assay [1] was inactive. Also, the Potency entry in [2], in assay [3], in assay [4], in assay [5] and in assay [6] was “inactive” each time.

For the compound `O=C(Cn1ccnc1[N+](=O)[O-])NCc1ccccc1`, the result in assay [1] was inactive. Besides, the Potency result in [2], in [3], in [4], in assay [5] and in [6] was “inactive” throughout.

Regarding `O=c1[nH]c(=O)n([C@H]2C[C@H](O)[C@@H](CO)O2)cc1I`, the result in assay [1] and in assay [7] was inactive. In addition, the Potency result in assay [2], in assay [3] and in assay [4] was “inactive” throughout. Moreover, the Potency in assay [5] is 3.35 µM (active) and 662 nM (active); in assay [6], 2.99 µM (active) and 662 nM (active).

`O=C1CC[C@@H](C(=O)O)N1`: the result in assay [1] was inactive. The Potency entry in assay [2], in assay [3], in assay [4], in [5] and in assay [6] was “inactive” each time.

For the compound `COC(=O)c1ccccc1C(=O)c1ccc(OCCN2CCCCC2)cc1`, the outcome in assay [1] was inactive. In addition, the Potency result in assay [2], in assay [4], in assay [5] and in assay [6] was “inactive” each time. In addition, the Potency in assay [3] is 11 µM (active).

With `Cc1cc(C)c(NC(=O)CN(CC(=O)O)CC(=O)O)c(C)c1Br`, the result in assay [1] was inactive. Further, the Potency result in assay [2], in assay [3], in assay [4], in assay [5] and in assay [6] was “inactive” in each case.

Consider `NS(=O)(=O)c1cc2c(cc1C(F)(F)F)NCNS2(=O)=O`, for which the result in assay [1] was inactive. For the same compound, the Potency result in [2], in assay [4], in assay [5] and in assay [6] was “inactive” in each case.

For `NC(=O)c1ccc([N+](=O)[O-])cc1Cl`, the result in [1] was inactive. The Potency entry in [2] and in [4] was “inactive” in each case.

Regarding `CC(=O)OC[C@H]1O[C@@](COC(C)=O)(O[C@H]2O[C@H](COC(C)=O)[C@@H](OC(C)=O)[C@H](OC(C)=O)[C@H]2OC(C)=O)[C@@H](OC(C)=O)[C@@H]1OC(C)=O`, in assay [1], the outcome was inactive. In addition, the Potency result in assay [2], in assay [3], in assay [5] and in assay [6] was “inactive” throughout.

With `O=C1c2ccccc2S(=O)(=O)N1CCCCN1CCN(c2ncccn2)CC1`, in [1], the result was inactive. For the same compound, the Potency entry in [2], in assay [5] and in [6] was “inactive” each time. Further, in assay [4], the Potency is 11 µM (active).

For the compound `O=C1c2cccc(O)c2C(=O)c2c(O)cccc21`, the outcome in [1] and in [7] was inactive. Also, the Potency entry in [2], in [3], in assay [4], in assay [5] and in assay [6] was “inactive” each time.

For the compound `Cc1c(Cn2ccnc2)c2ccccc2n1CCC(=O)O`, the outcome in assay [1] was inactive. In addition, the Potency entry in assay [2], in assay [5] and in assay [6] was “inactive” each time. Besides, the Potency in assay [4] was 1.95 µM (active).

Regarding `Cc1c(N(C)C)c(=O)n(-c2ccccc2)n1C`, the outcome in [1] was inactive. In addition, the Potency result in assay [2], in [3], in [5] and in [6] was “inactive” each time.

Take `O=C(CCBr)N1CCN(C(=O)CCBr)CC1`: the result in assay [1] was inactive. The Potency entry in [2], in assay [4], in assay [5] and in [6] was “inactive” each time.

On to `CC(=O)OCC(=O)[C@@]1(O)CC[C@H]2[C@@H]3CCC4=CC(=O)C=C[C@]4(C)[C@@]3(F)[C@@H](O)C[C@@]21C`, for which the result in [1] was inactive. Moreover, the Potency entry in assay [2], in assay [3] and in [4] was “inactive” in each case. Also, the Potency in [6] was 21.1 nM (active).

With `Cc1cccc(C)c1NC(=O)CC12CCCN1CCC2`, in assay [1], the outcome was inactive. The Potency entry in assay [2], in assay [4], in assay [5] and in assay [6] was “inactive” throughout.

On to `CCOC(=O)[C@H](CCc1ccccc1)N[C@@H](C)C(=O)N1Cc2cc(OC)c(OC)cc2C[C@H]1C(=O)O`, for which the result in assay [1], in [7] and in assay [8] was inactive. Besides, the Potency entry in assay [2], in assay [3], in assay [5] and in assay [6] was “inactive” each time. For the same compound, in [4], the Potency is 12.3 µM (active).

In the case of `Cc1[nH]c(C)c(Cl)c(=O)c1Cl`, the result in [1] was inactive. Besides, the Potency entry in assay [2], in [4], in [5] and in assay [6] was “inactive” each time.

Consider `CCCNC(C)C(=O)Nc1c(C)csc1C(=O)OC` (stereo unspecified), for which the outcome in [1] was inactive. Moreover, the Potency result in assay [2], in assay [4], in assay [5] and in [6] was “inactive” throughout.

Regarding `Nc1ncnc(Nc2ccccc2)n1`, the outcome in [1] was inactive. For the same compound, the Potency result in assay [2], in assay [4], in [5] and in [6] was “inactive” each time.

As to `OCc1ccc(Cl)cc1Cl`, the outcome in assay [1], in assay [9] and in [7] was inactive. In addition, the Potency entry in [2], in assay [4], in assay [5] and in assay [6] was “inactive” in each case.

Turning to `Cc1ccc(S(=O)(=O)NC(=O)NC2CCCCC2)cc1`, the result in assay [1] was inactive. In addition, the Potency entry in assay [2], in assay [3], in [5] and in [6] was “inactive” each time.

Consider `CCN(CC)CCOC(=O)C(c1ccccc1)c1ccccc1`, for which, in [1], the outcome was inactive. In addition, the Potency result in assay [2], in assay [5] and in [6] was “inactive” each time. For the same compound, in [3], the Potency was 1.95 µM (active).

For the compound `O=C(O)[C@@H]1[C@H]2C[C@H]3c4[nH]c5ccccc5c4CCN3C[C@@H]2CC[C@@H]1O`, the outcome in assay [1] was inactive. The Potency result in assay [2], in [4], in assay [5] and in assay [6] was “inactive” throughout.
